Data reported in PubChem BioAssay AID1159506 (National Center for Advancing Translational Sciences (NCATS), 2015).
Whole data set: some 59,000 sequences, median the read-out near -0.00055, cut for the lowest 2% near -2. Only a selection was taken, and the lowest values are over-represented in it overall.

Test: Identification of proteins required for the processing of the EWS-FLI1 nascent transcript;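 note: robust z of luciferase light less the median z of siRNAs with the same seed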
Conditions: TC32 Ewing sarcoma NR0B1-luc vs CMV-luc (EWS-FLI1 target promoter against control promoter), 48 h; screened at 20 nM (by protocol)
Outline: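 Genome-wide siRNA screen (Ambion v4.1, three siRNAs per gene, 20 nM final, RNAiMax) in Ewing sarcoma TC32 cells carrying NR0B1-promoter or CMV-promoter luciferase; OneGlo luciferase read 48 h post-transfection. Data normalized, z-score-MAD transformed and seed-adjusted.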

Point of comparison: UGUUGAGUAGGUCCGUUCC against EPHA7, seed-corrected z-score 0.58. Against it:
- UAGCGAAUCUGUAAGCUGC against MLLT10 — lower, -0.471
- UUUUGAUGCUGUCUACAGG against METTL2B — lower, -1.55
- UUACCUAUCCCUGAGACAC against MICAL2 — lower, 0.383
- UCCUCUGCGAAGUUCUUGG against PANX2 — lower, -2.24
- UCCAUGAGCGCAAUCAUGC against CAPN3 — lower, 0.116
- UCUUCUUCACGAGUUGAGG against GPRC5A — lower, -0.133
- UGAGUCAAUGAUGCGCUUC against SFN — higher, 2.54
- UUGAUGUACAGAUACCAGG against BTBD18 — lower, -2.42
- AAAAGUCCAAACAAUACCC against GPR156 — lower, -0.327
- UACUUGAGCACGUCGAUGA against C19orf68 — lower, -0.256
- UCACUUUGAACUUUCCGGC against SCP2D1 — lower, -1.27
- AAUGGGAAAAGAAUUGCUU against IGFBP7-AS1 — lower, 0.0752
- UUGGUGGAUAUACUCAAUC against EXO5 — lower, -2.07
- UGAGGAACCAGUUCCAAGG against TMEM60 — lower, -0.737
- UUCCUGCUGCGUACACUUC against KCNAB3 — lower, -0.0212
- ACAUAUAUAAGAAUAUCGG against ARL3 — lower, -0.177
- UUGUGGAACAUCAUGUCUU against ADCY6 — higher, 1.34
- UAGGUUGUGACUGGUGGUG against ARID5A — lower, -3.43
- UAGUCGAACACCAAGAGGG against CDH3 — lower, -0.271
- UCCGGUUUAUAUUUGGUGC against EPSTI1 — lower, -0.285
- UUUCAUCCUAGAAACUCCC against SLC45A3 — lower, 0.412
- UUCACCAUAAACACGAUCC against DPM1 — lower, 0.428
- UAUGAAUCCAGAUUGAACU against CXCL1 — higher, 0.898
- UCCCGGUACAUGUUGUGGG against RPL18A — lower, -2.34
- UACAGUGACGAGAAGUUCU against RALGDS — higher, 0.583
- AUCUCUUCCACUUCCGAGG against SMARCB1 — lower, -2.19
- UAAUUGAACUGAUCCAGUC against WDR12 — lower, -0.242
- UUCCUUAGCACCAUUGAUG against MMADHC — higher, 1.09
- UCAGUUUUAGGAUAUAUAC against USP46-AS1 — lower, 0.575
- AUAUUAAGCAGACAACUCC against DIRC2 — lower, 0.227
- UGAGGUUAAAGAAGGUGAC against HRH3 — lower, -0.214
- UGAGUUUCAUCAUAGUCUG against BMX — lower, -4.87
- UAAGCACACAUUUACUUGG against HIST1H2BG — higher, 0.782
- UUUCAUCUGAAGACAGGAC against DDIT3 — lower, -1.09
- UCUUCGUUGAGUGCAUCCC against SOCS2-AS1 — lower, -0.904
- UAUGUAGUUAAGACCAUUC against IRS1 — lower, 0.431
- ACAAUUUUAGCUGUAACCC against OC90 — higher, 0.989
- UCGCUGUCGAGCAGUAAGC against INO80B — lower, -2.1
- UUAGUGGUCAUGGGCUUCC against GTF2F1 — lower, -0.176
- UCGCUUGCAAAUAAUCUGC against ULK2 — lower, -0.141
- AAGUCUGCGAUUAAAGCUG against DTNBP1 — lower, -2.27
- UACAUAGCAAACAUGACCG against ATL2 — lower, -0.859
- UGAAGGUUUGGAGCAAACU against RPL15P17 — lower, 0.127
- UGAUCUCAGUCCUCGCUGC against LINC01118 — lower, -0.476
- UGUAGGAACACUCAUCACC against KCNA4 — lower, -2.42
- UUCUGUCCAAUUGUCGCUG against JTB — lower, -0.0311
- UAGCAUGUAACGUGUGACC against CNTNAP1 — lower, -0.734
- UGAAGAUCCAGCAAGUAUC against 6-Mar — higher, 0.65
- UCACAUGCAUCAAUUUUCG against NDUFB5 — lower, 0.331
- UAUAGCUGAAUGGUCAUUG against KRTAP3-3 — lower, -3.04
- UCAGUGACAACAUCACGGC against PPP2R5D — lower, 0.201
- UGCCGUCUUACUCUUUGCG against C19orf53 — lower, -0.415
- AAACUUGUUUCUGCACAUG against OR2F1 — higher, 1.3
- UUCCCAUUGAUACUCAUGG against LECT1 — lower, -0.035
- UAAUGCUUGAGGCACUUGG against CALHM2 — lower, 0.134
- UUGUCUCUCACUCAGAUUG against HOXB9 — higher, 0.619
- UGCUUUGCAAUGAUCUCUC against HNRNPM — lower, -2.32
- UGUCAUGCAAUAAGAAUCU against NLGN4Y — lower, 0.297
- UUAGAGUAAGUAAAUAUCC against RPS18P5 — lower, -0.219
- UGGGUAUACAGUCAUCAUC against SLC38A9 — lower, -2.9
- UUGGGUAAAAGACAGUUGA against TKT — lower, -0.555
- UAGACAACAUCAGUGAUCC against RPS8P4 — lower, 0.47
- AAGCUUCUUAACUUCAUUC against RPL14P1 — lower, -3.84
- UUUGGAGAACUCCCUGGGC against FLYWCH1 — lower, -0.00776
- UAAUUGAGGGAGCAAAGGC against FAM53A — lower, -0.541
